# Compounds without any hit were thinned out: in the full panel of roughly 79,000, 15% have a hit. Values without a mark were called inactive. Activity calls are given as the source filed them. No stated cut-off is given here; in the data, active means growth inhibition above about 70%; inactive means the rest.
# What was measured:
# [1] = NCI Yeast Anticancer Drug Screen. Data for the sgs1 mgt1 strain (AID 161);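 further: 0% = growth of cultures given vehicle only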; settings: S. cerevisiae sgs1 mgt1 strain, stronger effect = higher value
# How it was run: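 Percent growth inhibition was derived by comparing compound-exposed mutant yeast with vehicle-exposed cultures. The strain carries alterations in DNA damage repair.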
# [2] = NCI Yeast Anticancer Drug Screen. Data for the CLN2oe strain (AID 163);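 further: 0% = growth of vehicle-only control cultures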; settings: S. cerevisiae CLN2oe strain, stronger effect = higher value
# How it was run: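 Compounds are applied to yeast harbouring a defined cell-cycle control change; reduced growth compared with vehicle-treated controls gives the value.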
# [3] = NCI Yeast Anticancer Drug Screen. Data for the cln2 rad14 strain (AID 165);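 further: 0% = growth equal to vehicle treated cultures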; settings: S. cerevisiae cln2 rad14 strain, stronger effect = higher value
# How it was run: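 Readout is yeast growth inhibition versus vehicle-treated controls, using a strain with cln2 and rad14 alterations exposed to compound.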
# [4] = NCI Yeast Anticancer Drug Screen. Data for the bub3 strain (AID 167); settings: S. cerevisiae bub3 mutant strain, stronger effect = higher value
# How it was run: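 Screening used yeast with an engineered genetic alteration affecting cell cycle control. Compound-exposed cultures were compared with vehicle cultures, and reduced growth was taken as inhibition.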
# [5] = NCI Yeast Anticancer Drug Screen. Data for the wt2 strain (AID 169);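 further: 0% = growth of vehicle-treated yeast cultures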; settings: S. cerevisiae wt2 strain growth inhibition, stronger effect = higher value
# How it was run: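 Against vehicle-treated controls, the growth of yeast exposed to each compound was compared, and the inhibition was recorded.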
# [6] = NCI Yeast Anticancer Drug Screen. Data for the mlh1 strain (AID 171);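 further: 0% = growth of vehicle-treated control cultures of the same strain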; settings: S. cerevisiae mlh1 strain growth inhibition, stronger effect = higher value
# How it was run: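 Measured: yeast growth. Reference: vehicle-treated controls. Organism: strain with a defined alteration affecting DNA damage repair or cell cycle control, treated with compound.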
# [7] = NCI Yeast Anticancer Drug Screen. Data for the sgs1 strain (AID 173);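 further: 0% = growth of vehicle-only control cultures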; settings: S. cerevisiae sgs1 mutant, stronger effect = higher value
# How it was run: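 Each compound was added to cultures of the altered yeast strain. Growth was recorded, and inhibition was derived by comparison with vehicle controls.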
# [8] = NCI Yeast Anticancer Drug Screen. Data for the mlh1 rad18 strain (AID 175); settings: S. cerevisiae mlh1 rad18 strain growth inhibition, stronger effect = higher value
# How it was run: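 Genetically defined yeast (DNA repair-deficient) exposed to compounds; growth inhibition determined relative to vehicle.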
# [9] = NCI Yeast Anticancer Drug Screen. Data for the rad18 strain (AID 177); settings: S. cerevisiae rad18 mutant growth inhibition, stronger effect = higher value
# How it was run: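 Vehicle-treated cultures served as the baseline for scoring compound-induced growth inhibition in DNA-repair-mutant yeast.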
# [10] = at 5.0 µM (retest, dose inferred, filed as 0.5)
# [11] = at 50.0 µM (retest, dose inferred, filed as 5.0)
compound,measurement,setting,value
O=C(CC(=O)n1nc(-c2ccccc2)c(N=Nc2ccccc2C(=O)O)c1-c1ccccc1)Nc1ccc(Cl)cc1,growth inhibition,[1]; [10],-5%
same,growth inhibition,[1]; [11],20%
same,growth inhibition,[1]; at 50.0 µM,41.7%
same,growth inhibition,[2]; at 1.2 µM,-4%
same,growth inhibition,[2]; at 3.7 µM,-3%
same,growth inhibition,[2]; at 11.0 µM,-7%
same,growth inhibition,[2]; at 33.0 µM,-10%
same,growth inhibition,[2]; at 100.0 µM,-15%
same,growth inhibition,[3]; [10],2%
same,growth inhibition,[3]; [11],24%
same,growth inhibition,[3]; at 50.0 µM,9.4%
same,growth inhibition,[4]; at 1.2 µM,8%
same,growth inhibition,[4]; at 3.7 µM,15%
same,growth inhibition,[4]; [10],6%
same,growth inhibition,[4]; at 11.0 µM,28%
same,growth inhibition,[4]; at 33.0 µM,46%
same,growth inhibition,[4]; [11],71% (active)
same,growth inhibition,[4]; at 50.0 µM,88.7% (active)
same,growth inhibition,[4]; at 100.0 µM,72% (active)
same,growth inhibition,[5]; at 1.2 µM,-3%
same,growth inhibition,[5]; at 3.7 µM,-3%
same,growth inhibition,[5]; at 11.0 µM,-3%
same,growth inhibition,[5]; at 33.0 µM,-6%
same,growth inhibition,[5]; at 100.0 µM,4%
same,growth inhibition,[6]; at 1.2 µM,-2%
same,growth inhibition,[6]; at 3.7 µM,-3%
same,growth inhibition,[6]; at 11.0 µM,-3%
same,growth inhibition,[6]; at 33.0 µM,-6%
same,growth inhibition,[6]; at 100.0 µM,6%
same,growth inhibition,[7]; at 1.2 µM,-2%
same,growth inhibition,[7]; at 3.7 µM,-1%
same,growth inhibition,[7]; at 11.0 µM,1%
same,growth inhibition,[7]; at 33.0 µM,0%
same,growth inhibition,[7]; at 100.0 µM,21%
same,growth inhibition,[8]; [10],-11%
same,growth inhibition,[8]; [11],43%
same,growth inhibition,[8]; at 50.0 µM,36%
same,growth inhibition,[9]; at 1.2 µM,-4%
same,growth inhibition,[9]; at 3.7 µM,-1%
same,growth inhibition,[9]; at 11.0 µM,3%
same,growth inhibition,[9]; at 33.0 µM,6%
same,growth inhibition,[9]; at 100.0 µM,43%
